Results filed as inconclusive are left out. Activity calls are given as the source filed them. The call rests on the fitted dose curve; in most records, active means well fitted curve in the direction sought with a large enough effect in the repeat runs; inconclusive means weak or mixed curves; inactive means no such curve, though single readings can be large; an effect the other way counts as inactive or inconclusive.
Key:
[1] = qHTS RealTime-Glo MT Cell Viability Assay in HEK293 cells - 0 hour (AID 1224880); further: top concentration of the series differs between compounds; nearly all actives have a fitted effect of over 45% in size
Method in brief: (§1)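 Tox21 screen in HEK293 using RealTime-Glo MT chemistry, with cells and reagent co-dispensed. Luminescence proportional to viable cell number was captured at intervals during 40 h compound exposure at 37 C.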

[2] = A CellTox Green Cytotoxicity Assay to monitor cytotoxicity in HepG2 cells - 0 hour (AID 1224882); further: nearly all actives have a fitted effect of over 35% in size
Method in brief: (§2)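 Nonlytic assay: viable cells exclude the dye, so fluorescence scales with cell death. HepG2 at 600 cells/well, compounds added after 5 h, signal read across 40 h.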

[3] = A CellTox Green Cytotoxicity Assay to monitor cytotoxicity in HepG2 cells - 32 hour (AID 1224883); further: nearly all actives have a fitted effect of over 50% in size
Method in brief: as §2

[4] = A CellTox Green Cytotoxicity Assay to monitor cytotoxicity in HEK293 cells - 8 hour (AID 1224884); further: nearly all actives have a fitted effect of over 35% in size
Method in brief: (§3)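 Seeding of HEK293 cells together with cytotoxicity dye preceded a 5 h incubation at 37 C/5% CO2. Test compounds in DMSO were then added and fluorescence monitored across 40 h.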

[5] = qHTS RealTime-Glo MT Cell Viability Assay in HepG2 cells - 16 hour (AID 1224885); further: nearly all actives have a fitted effect of over 50% in size
Method in brief: (§4)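 Real-time, nonlytic viability: 600 HepG2 cells/well mixed with NanoLuc enzyme plus prosubstrate; 5 h settle, compound (DMSO) added by pintool; luminescence monitored over 40 h at 37 C.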

[6] = qHTS RealTime-Glo MT Cell Viability Assay in HEK293 cells - 24 hour (AID 1224886); further: top concentration of the series differs between compounds; nearly all actives have a fitted effect of over 50% in size
Method in brief: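 Cells + reagent dispensed (600 cells/well, HEK293) → 5 h at 37 C/5% CO2 → 23 nL compound in DMSO pinned → 40 h at 37 C → luminescence read at 0, 8, 16, 24, 32, 40 h.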

[7] = qHTS RealTime-Glo MT Cell Viability Assay in HEK293 cells - 8 hour (AID 1224887); further: top concentration of the series differs between compounds; nearly all actives have a fitted effect of over 50% in size
Method in brief: as §1

[8] = A CellTox Green Cytotoxicity Assay to monitor cytotoxicity in HEK293 cells - 16 hour (AID 1224888); further: nearly all actives have a fitted effect of over 35% in size
Method in brief: as §3

[9] = qHTS RealTime-Glo MT Cell Viability Assay in HepG2 cells - 0 hour (AID 1224889); further: nearly all actives have a fitted effect of over 50% in size
Method in brief: as §4

[10] = A CellTox Green Cytotoxicity Assay to monitor cytotoxicity in HEK293 cells - 32 hour (AID 1224881); further: nearly all actives have a fitted effect of over 40% in size
Method in brief: as §3
On the % scale 0 is the no-effect control and ±100 the full control effect.

CC(C)C(=O)OCCc1ccccc1
inactive: Potency [1] | outcome [2] | Potency [3] | Potency [4] | outcome [5] | Potency [6] | Potency [7] | outcome [8] | Potency [9]

Cc1cccc(C)c1OCC(C)N (centres undefined)
inactive: Potency [1] | Potency [3] | Potency [4] | outcome [5] | Potency [6] | outcome [8] | Potency [9]

CC(C)(C)OC(=O)c1ccc(O)cc1
inactive: Potency [1] | outcome [2] | Potency [4] | outcome [5] | Potency [6] | outcome [8] | Potency [9]

O=C(O)C(=O)Cc1ccccc1
inactive: Potency [1] | outcome [2] | Potency [3] | Potency [4] | outcome [5] | Potency [6] | Potency [7] | outcome [8] | Potency [9]

Cc1c(I)c(=O)n(-c2ccccc2)n1C
inactive: Potency [1] | outcome [2] | Potency [3] | outcome [5] | Potency [6] | Potency [7] | outcome [8] | Potency [9]

CC(=O)N[C@@H](CCC(=O)O)C(=O)O
inactive: Potency [1] | outcome [2] | Potency [3] | Potency [4] | outcome [5] | Potency [6] | Potency [7] | outcome [8] | Potency [9]

C=C(C)C(=O)OCC(C)(C)COC(=O)C(=C)C
inactive: Potency [1] | Potency [3] | Potency [4] | outcome [5] | Potency [6] | Potency [7] | outcome [8]

CC(C)(C)c1cc(CCC(=O)NN)cc(C(C)(C)C)c1O
inactive: Potency [1] | outcome [2] | Potency [4] | outcome [5] | Potency [6] | Potency [7] | outcome [8] | Potency [9]

OCCC(F)(F)C(F)(F)C(F)(F)C(F)(F)C(F)(F)C(F)(F)C(F)(F)C(F)(F)F
inactive: Potency [1] | Potency [3] | Potency [4] | outcome [5] | Potency [6] | Potency [7] | outcome [8] | Potency [9]

C=CCCCCCCCCCCCC
inactive: Potency [1] | outcome [2] | Potency [3] | outcome [5] | Potency [6] | Potency [7] | outcome [8] | Potency [9]

CCCCCOC(=O)CCC
inactive: Potency [1] | Potency [3] | Potency [4] | outcome [5] | Potency [6] | Potency [7] | outcome [8]

CCc1ccc(C=O)cc1
inactive: Potency [1] | Potency [3] | outcome [5] | Potency [6] | outcome [8] | Potency [9]

CCCCCCCCC(=O)Cl
inactive: Potency [1] | outcome [2] | Potency [4] | outcome [5] | Potency [6] | Potency [7] | outcome [8] | Potency [9]

CC(C)N(c1ccccc1)C(C)C
inactive: Potency [10] | outcome [2] | Potency [3] | Potency [4] | outcome [5] | Potency [6] | Potency [7] | outcome [8]

O=C(O)CCSSCCC(=O)O
inactive: Potency [10] | outcome [2] | Potency [3] | Potency [4] | outcome [5] | Potency [6] | Potency [7] | outcome [8]

Nc1ccc2cc(S(=O)(=O)O)cc(O)c2c1
inactive: Potency [10] | outcome [2] | Potency [3] | outcome [5] | Potency [6] | outcome [8] | Potency [9]

Oc1ccccc1-c1nnco1
inactive: Potency [10] | outcome [2] | Potency [3] | Potency [4] | outcome [5] | Potency [6] | outcome [8] | Potency [9]

COC(=O)CCCCCCCC(=O)OC
inactive: Potency [10] | Potency [3] | outcome [5] | Potency [6] | Potency [7] | outcome [8] | Potency [9]

COC(=O)C1CC(=O)C(C(=O)OC)CC1=O (centres undefined)
inactive: cytotoxicity increase [10] 0.949% [at 6.97 µM] | cytotoxicity [2] -5.98% [at 6.97 µM] | cytotoxicity increase [3] -7.66% [at 6.97 µM] | activity change, negative = cytotoxic [5] -8.58% [at 6.97 µM] | activity change, negative = cytotoxicity [6] 0.682% [at 6.97 µM] | activity change, negative = cytotoxicity [7] 5.57% [at 6.97 µM] | activity change [8] 2.56% [at 6.97 µM] | activity change, negative = cytotoxicity [9] -20.4% [at 6.97 µM]

NNc1nnc(NN)c2ccccc12
inactive: Potency [10] | outcome [2] | Potency [3] | Potency [4] | outcome [5] | Potency [6] | Potency [7] | outcome [8] | Potency [9]

CC1=C(C(=O)O)N2C(=O)[C@@H](NC(=O)[C@H](N)c3ccc(O)cc3)[C@H]2SC1
inactive: Potency [10] | outcome [2] | Potency [4] | outcome [5] | Potency [6] | Potency [7] | outcome [8] | Potency [9]

CO[C@@H]1[C@@H](OC(N)=O)[C@@H](O)[C@H](Oc2ccc3c(O)c(NC(=O)c4ccc(O)c(CC=C(C)C)c4)c(=O)oc3c2C)OC1(C)C
inactive: Potency [10] | outcome [2] | Potency [4] | outcome [5] | Potency [6] | Potency [7] | outcome [8] | Potency [9]

CN(C)c1ccc(C=O)cc1
inactive: Potency [10] | outcome [2] | Potency [4] | outcome [5] | Potency [6] | Potency [7] | outcome [8] | Potency [9]

O=C1c2ccccc2C(=O)c2cc(S(=O)(=O)O)ccc21
inactive: Potency [10] | outcome [2] | Potency [3] | Potency [4] | outcome [5] | outcome [8] | Potency [9]

CC(C)CC(=O)O
inactive: outcome [2] | Potency [4] | outcome [5] | Potency [6] | Potency [7] | outcome [8]

O=S(=O)(O)c1cc(O)c2ccc(Nc3ccccc3)cc2c1
inactive: Potency [10] | outcome [2] | Potency [3] | outcome [5] | Potency [6] | Potency [7] | outcome [8]

C=C(C)C1CCC(C)(O)CC1 (centres undefined)
inactive: Potency [10] | outcome [2] | Potency [3] | Potency [4] | outcome [5] | Potency [6] | Potency [7] | outcome [8] | Potency [9]

Nc1nnc(-c2cccc(Cl)c2Cl)c(N)n1
inactive: outcome [2] | Potency [3] | Potency [4] | outcome [8]

COc1nccnc1NS(=O)(=O)c1ccc(N)cc1
inactive: Potency [10] | outcome [2] | Potency [4] | outcome [5] | Potency [6] | Potency [7] | outcome [8] | Potency [9]

COc1ccc(S(=O)(=O)N2c3ccc(Cl)cc3[C@@](O)(c3ccccc3Cl)[C@H]2C(=O)N2CCC[C@@H]2C(N)=O)cc1OC
inactive: Potency [10] | outcome [2] | Potency [3] | Potency [4] | outcome [5] | outcome [8]

CCCOC(=O)C(C)O (centres undefined)
inactive: Potency [10] | outcome [2] | Potency [3] | Potency [4] | outcome [5] | Potency [6] | outcome [8] | Potency [9]

CNC(=O)[C@H]1O[C@@H](n2cnc3c(NCc4cc(Cl)ccc4OCc4cc(C)no4)ncnc32)[C@H](O)[C@@H]1N
inactive: outcome [2] | Potency [3] | Potency [4] | outcome [5] | Potency [6] | Potency [7] | outcome [8] | Potency [9]

COc1ccc2nc(SCc3ncc(C)c(OC)c3C)[nH]c2c1
inactive: Potency [10] | outcome [5] | outcome [8] | Potency [9]

C=COCCOCCOCCOC=C
inactive: outcome [2] | Potency [3] | outcome [5] | Potency [6] | Potency [7] | outcome [8] | Potency [9]

N[C@@H](CCC(=O)Nc1ccc([N+](=O)[O-])cc1)C(=O)O
inactive: outcome [2] | Potency [3] | Potency [4] | outcome [5] | Potency [6] | Potency [7] | outcome [8] | Potency [9]

Nc1ccc(S(=O)(=O)Nc2ccc(Cl)nn2)cc1
inactive: Potency [10] | outcome [2] | Potency [3] | outcome [5] | Potency [6] | Potency [7] | outcome [8]

O=C1CC(c2ccc(Cl)cc2)CC(=O)N1
inactive: Potency [10] | outcome [2] | Potency [3] | Potency [4] | outcome [5] | Potency [6] | Potency [7] | outcome [8] | Potency [9]

CCCCCCCCCCl
inactive: outcome [2] | Potency [3] | Potency [4] | outcome [5] | Potency [6] | Potency [7] | outcome [8] | Potency [9]

CCO[Si](CCCS)(OCC)OCC
inactive: Potency [10] | outcome [2] | Potency [3] | outcome [5] | Potency [9]

COP(=O)(OC)OC(c1ccc(Cl)cc1)P(=O)(OC)OC (centres undefined)
inactive: Potency [10] | outcome [2] | Potency [3] | outcome [5] | Potency [6] | outcome [8] | Potency [9]

N#Cc1ccc(C(=O)O)cc1
inactive: Potency [10] | Potency [3] | Potency [4] | outcome [5] | Potency [6] | Potency [7] | outcome [8] | Potency [9]

O=C1O[C@@H]2[C@@H](O)[C@H](O)O[C@@H]2[C@H]1O
inactive: Potency [10] | outcome [2] | Potency [4] | outcome [5] | Potency [6] | Potency [7] | outcome [8] | Potency [9]

O=Cc1ccc(Cl)c(Cl)c1
inactive: Potency [10] | outcome [2] | Potency [3] | outcome [5] | Potency [6] | Potency [7] | outcome [8] | Potency [9]

BrCc1cccc(Oc2ccccc2)c1
inactive: Potency [10] | outcome [2] | Potency [4] | outcome [5] | Potency [6] | Potency [7] | outcome [8] | Potency [9]

CCCN1C[C@H](CSC)C[C@@H]2c3cccc4[nH]cc(c34)C[C@H]21
inactive: outcome [2] | Potency [3] | Potency [4] | outcome [5] | Potency [6] | outcome [8] | Potency [9]

C=CC(OCC)OCC
inactive: Potency [10] | outcome [2] | Potency [3] | Potency [4] | outcome [5] | Potency [6] | Potency [7] | outcome [8] | Potency [9]

CCOC(=O)CC(=O)c1ccccc1
inactive: Potency [3] | Potency [4] | outcome [5] | Potency [6] | Potency [7] | outcome [8] | Potency [9]

CC(C)c1ccc2cc(C(C)C)ccc2c1
inactive: Potency [10] | outcome [2] | Potency [3] | Potency [4] | outcome [5] | Potency [6] | Potency [7] | outcome [8] | Potency [9]

O=C(NCCN1CCOCC1)c1ccc(Cl)cc1
inactive: Potency [10] | outcome [2] | outcome [5] | Potency [6] | Potency [7] | outcome [8] | Potency [9]

CCC(CC)CO
inactive: Potency [10] | Potency [3] | Potency [4] | outcome [5] | Potency [6] | outcome [8] | Potency [9]

Cc1ccc(S(=O)(=O)O)c(C)c1
inactive: Potency [10] | outcome [2] | Potency [4] | outcome [5] | Potency [6] | Potency [7] | outcome [8] | Potency [9]

C=C(C)C(=O)OCc1ccccc1
inactive: Potency [10] | Potency [3] | Potency [4] | outcome [5] | Potency [6] | Potency [7] | outcome [8] | Potency [9]

CC(=O)NCCCCCC(=O)O
inactive: outcome [2] | Potency [3] | Potency [4] | outcome [5] | Potency [6] | Potency [7] | outcome [8]

Source: PubChem BioAssay (Tox21)
